Results as given in PubChem BioAssay AID372 (MTDP, 2006).
The campaign covered roughly 100,000 compounds. About 770 (0.77%) were called active. This is one part of a sample in which actives are shown more often than they occur. A number with no mark means an inactive call. Cut-off read from the data, not from the text of the source: active = inhibition above about 50%; inactive = the rest.

target: Gag-Pol polyprotein (Human immunodeficiency virus type 1 group M subtype B (isolate HXB2)) (UniProt P04585); experiment: RNase H inhibition, HIV 1 Gag Pol polyprotein, FRET biochemical assay, screening (AID 372); settings: HIV-1 RT RNase H, FRET RNA/DNA substrate fluorescence; at 10 µM; hits give high values

Row | Structure (SMILES) | inhibition
1 | CSCCOC(=O)C1=C(C)NC(=O)NC1c1ccc([N+](=O)[O-])cc1 (configuration not stated) | 22%
2 | COC(=O)c1c(NC(=O)Cc2ccccc2)sc(C)c1C | 24%
3 | COc1cc(OC)c(/C=C2\C(=O)NC(=S)N(c3ccc(C)cc3)C2=O)cc1Br | 4%
4 | CC(=O)c1cccc(NC(=O)/C(=C\c2ccc(Br)cc2)NC(=O)c2ccc(C)cc2)c1 | 42%
5 | CN1C(=O)/C(=C\c2ccc(Sc3ccc(Cl)cc3)o2)SC1=S | 22%
6 | O=C1NC(=O)N(Cc2ccco2)C(=O)/C1=C\c1ccc(-c2ccc(Cl)c([N+](=O)[O-])c2)o1 | 35%
7 | COc1ccc(N(CC(=O)NCCSCc2ccc(Cl)cc2)S(C)(=O)=O)cc1Cl | 38%
8 | O=C(Nc1ccc(Cl)cc1)Nc1ccc(-c2nc3ccccc3s2)cc1 | 17%
9 | Cc1ccc(C(=O)N/N=C/C=C/c2ccc([N+](=O)[O-])cc2)cn1 | 1%
10 | CCOc1ccc(C(=O)Nc2ccc(-c3nc4ccc(C)cc4o3)cc2)cc1Cl | 59% (active)
11 | O=C(CSc1nc2ccccc2s1)NNC(=O)NC1CCCCC1 | 0%
12 | O=S(=O)(c1cc(Cl)ccc1Cl)n1ccnc1 | 0%
13 | CCCC1=C(C(=O)OCC)C(c2cc(C)c(OC)cc2C)C(C#N)=C(N)O1 (configuration not stated) | 2%
14 | O=C1NC(=O)N(c2ccc3c(c2)OCO3)C(=O)/C1=C/c1ccc(-c2cccc([N+](=O)[O-])c2)o1 | 0%
15 | COc1ccc(CCC(=O)Nc2sc3c(c2C(N)=O)CCCCCC3)cc1 | 12%
16 | Cc1ccccc1-c1nc2cc(NC(=O)c3ccc(C)c([N+](=O)[O-])c3)ccc2o1 | 41%
17 | Cc1ccc2oc(-c3cccc(NC(=O)c4ccc(-c5ccc([N+](=O)[O-])cc5)o4)c3C)nc2c1 | 20%
18 | CCNC(=O)/C(C#N)=C/c1ccc(O)c(OCC)c1 | 6%
19 | CC(Nc1cc(Cl)ccc1[N+](=O)[O-])c1ccc(Br)cc1 (configuration not stated) | 54% (active)
20 | Cc1ccc(-c2ccccc2)n1-c1ccccc1C(=O)O | 12%
21 | CCOc1ccc(N2C(=O)/C(=C/c3cc(Br)c(O)c(OC)c3)C(=O)NC2=S)cc1 | 11%
22 | O=C(Cc1cccc2ccccc12)N/N=C/c1cc(Br)c(O)c(Br)c1O | 0%
23 | O=C(Nc1ccc(Cl)c(Cl)c1)OCCOc1ccccc1 | 50% (active)

Row | Structure (SMILES) | inhibition
24 | Cc1nn(-c2ccccc2)c2c1C(c1ccc(O)cc1)C(C#N)=C(N)O2 (configuration not stated) | 3%
25 | Cc1nc(/N=C/c2ccc(Br)cc2)sc1C | 8%
26 | O=C(N/N=C/c1ccc(-c2ccc(Cl)cc2Cl)o1)c1ccccc1 | 15%
27 | Oc1ccc(Nc2nc3ccccc3nc2Nc2ccc(O)cc2)cc1 | 12%
28 | CCN(CC)c1ccc(/C=N/NC(=O)CCC(=O)Nc2cccc(Cl)c2C)c(O)c1 | 6%
29 | Cc1ccc(-c2nc3ccccc3o2)cc1NC(=O)c1cccc(Cl)c1Cl | 43%
30 | COc1ccc(Cc2cnc(NC(=O)c3ccccc3Cl)s2)cc1 | 11%
31 | CC(=O)N1N=C(c2ccc(N(C)C)cc2)CC1c1ccccc1 (configuration not stated) | 11%
32 | CCN(Cc1ccccc1)C(=O)c1ccccc1C | 6%
33 | COc1ccc(Nc2nc(-c3cc4cc(OC)ccc4oc3=O)cs2)cc1 | 13%
34 | O=S(=O)(Oc1ccccc1/C=N/NC(=S)Nc1ccccc1)c1ccccc1 | 52% (active)
35 | COc1cc2ccccc2cc1C(=O)Nc1ccc2c(c1)C(=O)c1ccccc1C2=O | 38%
36 | Cc1ccc(C)n1-c1cc(C(=O)O)cc(C(=O)O)c1 | 2%
37 | Cc1ccc(C)n1-c1ccc(C(=O)O)c(Cl)c1 | 16%
38 | O=C(NC(=S)Nc1ccc2oc(-c3ccc(Cl)cc3)nc2c1)c1ccc(F)cc1 | 57% (active)
39 | NC1=NC(=O)/C(=C/c2ccc(OC(=O)c3cccc([N+](=O)[O-])c3)cc2)S1 | 51% (active)
40 | COc1ccc([N+](=O)[O-])cc1N1C(=O)C=CC1=O | 4%
41 | O=C(COc1ccc(Br)cc1)Nc1ncc(S(=O)(=O)c2ccc([N+](=O)[O-])cc2)s1 | 19%
42 | O=C(/C=C/c1ccc(-c2ccc(Cl)cc2Cl)o1)c1ccc(F)cc1 | 27%
43 | CCc1nnc(NC(=O)CCCOc2ccc(Cl)cc2C)s1 | 12%
44 | O=C(CNC(=O)c1ccccc1)OCC(=O)c1ccc(Cl)cc1 | 3%
45 | CC(C)(C)c1cc(CCC(=O)NCCNC(=O)C(=O)NCCNC(=O)CCc2cc(C(C)(C)C)c(O)c(C(C)(C)C)c2)cc(C(C)(C)C)c1O | 55% (active)
46 | Cc1ccc(NC(=S)NC(=O)c2ccccc2Cl)cc1C | 11%

Row | Structure (SMILES) | inhibition
47 | CCOc1ccccc1OCCOCCOc1c(C)cc(C)cc1Cl | 33%
48 | Cc1ccc(C)c(OCCOc2ccc(/C=C3\SC(=S)NC3=O)cc2)c1 | 43%
49 | CCOc1cc(/C=C2\SC(=S)NC2=O)ccc1OCCOc1ccccc1Cl | 43%
50 | CCOC(=O)C1=C(C)N=c2s/c(=C\c3ccc([N+](=O)[O-])o3)c(=O)n2C1c1ccc(SC)cc1 (configuration not stated) | 20%
51 | CC(=O)c1ccc(NC(=S)NC(=O)c2ccc(Br)cc2)cc1 | 0%
52 | O=P(O)(OC(c1ccccc1)C(F)(F)F)c1ccccc1 (configuration not stated) | 2%
53 | CC(C)(Cc1ccc(O)cc1)NC(=O)Cc1ccccc1 | 6%
54 | O=C1N=c2ccc(Br)cc2=C1c1sc(=S)n(-c2ccc(Cl)cc2)c1O | 51% (active)
55 | CCCCNCCCOc1cc(Cl)ccc1Cl | 57% (active)
56 | CC(=O)OCCNc1ccc2noc3c2c1C(=O)c1ccccc1-3 | 0%
57 | COc1ccc2oc(=O)c(-c3csc(Nc4ccc(Cl)cc4)n3)cc2c1 | 57% (active)
58 | Cc1ccc(C(=O)Nc2ccc3oc(-c4c(F)c(F)c(F)c(F)c4F)nc3c2)cc1 | 52% (active)
59 | c1ccc(Nc2nc(-c3ccccc3)[n+](-c3ccccc3)s2)cc1 | 30%
60 | CC(=O)c1ccc(N2CCCCC2C)c(F)c1 (configuration not stated) | 0%
61 | COc1ccc(N(CC(=O)NCc2ccccn2)S(=O)(=O)c2ccccc2[N+](=O)[O-])c(OC)c1 | 4%
62 | Cc1cc(=O)[nH]c(SCC(=O)c2ccc(O)c(O)c2)n1 | 50% (active)
63 | COc1ccc(/C=C2\SC(=O)N(Cc3ccccc3)C2=O)cc1OC | 44%
64 | O=[N+]([O-])c1cc2c(cc1C=Nc1cc(Cl)cc(Cl)c1)OCO2 | 5%
65 | Brc1ccc(N2COc3ccc4ccccc4c3C2)cc1 | 18%
66 | Oc1c(Cl)cc(Cl)cc1C=Nc1ccc(-c2nc3ccccc3[nH]2)cc1 | 0%
67 | O=C(c1ccccc1)c1cc(Cl)cc2c1NC(C(=O)O)C1CC=CC21 (configuration not stated) | 30%
